Data: PubChem BioAssay (NCATS)
Results filed as inconclusive are left out. The source made the active and inactive calls. Unless noted, calls follow the shape of the dose curve; as a rule, active = well fitted curve in the direction sought with a large enough effect; inconclusive = small, poorly fitted or top-dose-only effect, or another doubt; inactive = no such curve, though single readings can be large; an effect the other way counts as inactive or inconclusive.

What was measured:
[1] = Cytometric Cell-Based qHTS for Inhibitors of the mTORC1 Signaling Pathway in MEF (Tsc2-/-, p53-/-) Cells (AID 2660);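 also: Tsc2 and p53 null MEFs carrying empty vector with compound for 24 h; percent of cells above a phospho-rpS6 to PI ratio cutoff in each well; series mostly up to about 38 µM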
How it was run: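 Readout: Alexa-488 phospho-rpS6 (Ser235/236) intensity divided by PI intensity, thresholded against 7.5 nM rapamycin wells and reported as % positive cells. PI cell count served as the viability measure. Compound exposure was 24 hrs at 37 degree Celsius.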

[2] = High Content Imaging Cell-Based qHTS for Inhibitors of the mTORC1 Signaling Pathway in MEF (Tsc2-/-, p53-/-) Cells (AID 2666);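 also: percent of cells scored positive for phospho-rpS6 Ser235/236 immunostaining by imaging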; also: potency is read from the fitted curve at half-maximal effect
How it was run: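 MEF Tsc2-/- p53-/- (empty vector), DMEM/10% FBS; cpd 24 h 37 °C; PFA fix, Alexa-488 p-rpS6 S235/236 Ab, Hoechst; imaged; rapamycin-defined inhibition; % positive cells/well.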

[3] = High Content Imaging Cell-Based qHTS for Inhibitors of the mTORC1 Signaling Pathway in MEF Cells (AID 2667); also: potency is read from the fitted curve at half-maximal effect
How it was run: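 Read-out is the share of phospho-rpS6-positive cells per well, from Hoechst-normalized Alexa-488 Ser235/236 staining imaged on IN Cell. Cells: WT Tsc2-expressing Tsc2-/-, p53-/- MEFs exposed to compound for 24 hrs.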

[4] = Cytometry Cell-Based qHTS for Inhibitors of the mTORC1 Signaling Pathway in MEF cells (AID 2668); also: potency is read from the fitted curve at half-maximal effect
How it was run: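 WT MEFs (Tsc2-/-, p53-/- stably re-expressing WT Tsc2) in DMEM + 10% FBS received compounds 24 hrs after plating, for 24 hrs at 37 degree Celsius. Fixed cells stained with Alexa-488 anti-phospho-rpS6 Ser235/236 and propidium iodide; laser-scanning cytometry read-out.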

[5] = target: Ubiquitin carboxyl-terminal hydrolase 2 (Homo sapiens) (UniProt O75604); test: qHTS Validation Assay for Inhibitors of Ubiquitin-specific Protease USP2a Using CHOP2 as the Reporter (AID 463106)
How it was run: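 Fluorescence read-out at Ex 485nm/Em 531nm after 60min RT, following addition of 25nM Ub-CHOP2 plus 25nM reporter substrate to USP2 core (10nM) pretreated 30min with compound. Data normalized to NEM full inhibition; concentration-response curves fitted.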

[6] = target: DNA polymerase III PolC-type (Bacillus subtilis (strain 168)) (UniProt P13267); test: qHTS Validation Assay for the Inhibitors of DNA Replication in Gram-Positive Bacteria (AID 485295); also: potency is read from the fitted curve at half-maximal effect
How it was run: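 Reconstituted B. subtilis holoenzyme (Pol III, beta clamp, SSB, primase) was preincubated with compound at room temperature, then given single-stranded circular M13Gori plus dNTPs and NTPs. EDTA-containing PicoGreen stopped the reaction, and dsDNA product was read by fluorescence.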

[7] = target: Tumor susceptibility gene 101 protein (Homo sapiens) (UniProt Q99816); test: qHTS Validation Assay for Iinhibitors of HIV-1 Budding by Blocking the Interaction of PTAP/TSG101 (AID 485342; calls by dose curve)
How it was run: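 Tsg101 binding domain (10 uM final) in pH 7.5 HEPES/NaCl/Tween 20/EDTA/TCEP buffer was mixed with pin-transferred compounds, then FITC-labeled PTAP peptide (50 nM final) was added; after 20 min at r.t., fluorescence polarization was read.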

[8] = qHTS Validation Assay to Find Inhibitors of Chronic Active B-Cell Receptor Signaling (AID 485345; active = well fitted curve in the direction sought with a large enough effect in the main read-out, with a control signal flat, not every such curve was filed as active)
How it was run: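 TMD8 ABC-DLBCL cells stably carrying doxycycline-inducible IkappaBalpha–green luciferase fusion plus unfused red luciferase; compounds 46 uM to 3 nM, 4 h at 37C with doxycycline. Corrected green/red luminescence ratio normalized to 10 uM MG-132 and basal cell wells; curves fitted.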

Measured: Potency

Chain of Ubiquitin carboxyl-terminal hydrolase 2 (Homo sapiens) (O75604 whole entry, looked up): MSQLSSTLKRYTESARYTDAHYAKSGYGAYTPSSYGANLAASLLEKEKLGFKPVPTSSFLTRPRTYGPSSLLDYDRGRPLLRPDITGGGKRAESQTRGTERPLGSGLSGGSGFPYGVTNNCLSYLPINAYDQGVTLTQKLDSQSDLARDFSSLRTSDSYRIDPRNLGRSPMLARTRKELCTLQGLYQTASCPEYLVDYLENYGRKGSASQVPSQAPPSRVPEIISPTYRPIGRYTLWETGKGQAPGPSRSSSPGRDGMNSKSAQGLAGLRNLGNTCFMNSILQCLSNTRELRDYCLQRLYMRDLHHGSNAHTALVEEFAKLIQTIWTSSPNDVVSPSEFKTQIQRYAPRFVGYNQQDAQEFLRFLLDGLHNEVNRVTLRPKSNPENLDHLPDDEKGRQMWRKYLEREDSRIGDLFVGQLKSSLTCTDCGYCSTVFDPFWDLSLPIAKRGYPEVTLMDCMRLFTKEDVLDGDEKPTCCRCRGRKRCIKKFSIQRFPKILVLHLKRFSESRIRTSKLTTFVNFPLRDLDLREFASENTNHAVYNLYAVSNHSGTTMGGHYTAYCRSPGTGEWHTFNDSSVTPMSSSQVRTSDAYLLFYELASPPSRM
Chain of DNA polymerase III PolC-type (Bacillus subtilis (strain 168)) (P13267 whole entry, looked up): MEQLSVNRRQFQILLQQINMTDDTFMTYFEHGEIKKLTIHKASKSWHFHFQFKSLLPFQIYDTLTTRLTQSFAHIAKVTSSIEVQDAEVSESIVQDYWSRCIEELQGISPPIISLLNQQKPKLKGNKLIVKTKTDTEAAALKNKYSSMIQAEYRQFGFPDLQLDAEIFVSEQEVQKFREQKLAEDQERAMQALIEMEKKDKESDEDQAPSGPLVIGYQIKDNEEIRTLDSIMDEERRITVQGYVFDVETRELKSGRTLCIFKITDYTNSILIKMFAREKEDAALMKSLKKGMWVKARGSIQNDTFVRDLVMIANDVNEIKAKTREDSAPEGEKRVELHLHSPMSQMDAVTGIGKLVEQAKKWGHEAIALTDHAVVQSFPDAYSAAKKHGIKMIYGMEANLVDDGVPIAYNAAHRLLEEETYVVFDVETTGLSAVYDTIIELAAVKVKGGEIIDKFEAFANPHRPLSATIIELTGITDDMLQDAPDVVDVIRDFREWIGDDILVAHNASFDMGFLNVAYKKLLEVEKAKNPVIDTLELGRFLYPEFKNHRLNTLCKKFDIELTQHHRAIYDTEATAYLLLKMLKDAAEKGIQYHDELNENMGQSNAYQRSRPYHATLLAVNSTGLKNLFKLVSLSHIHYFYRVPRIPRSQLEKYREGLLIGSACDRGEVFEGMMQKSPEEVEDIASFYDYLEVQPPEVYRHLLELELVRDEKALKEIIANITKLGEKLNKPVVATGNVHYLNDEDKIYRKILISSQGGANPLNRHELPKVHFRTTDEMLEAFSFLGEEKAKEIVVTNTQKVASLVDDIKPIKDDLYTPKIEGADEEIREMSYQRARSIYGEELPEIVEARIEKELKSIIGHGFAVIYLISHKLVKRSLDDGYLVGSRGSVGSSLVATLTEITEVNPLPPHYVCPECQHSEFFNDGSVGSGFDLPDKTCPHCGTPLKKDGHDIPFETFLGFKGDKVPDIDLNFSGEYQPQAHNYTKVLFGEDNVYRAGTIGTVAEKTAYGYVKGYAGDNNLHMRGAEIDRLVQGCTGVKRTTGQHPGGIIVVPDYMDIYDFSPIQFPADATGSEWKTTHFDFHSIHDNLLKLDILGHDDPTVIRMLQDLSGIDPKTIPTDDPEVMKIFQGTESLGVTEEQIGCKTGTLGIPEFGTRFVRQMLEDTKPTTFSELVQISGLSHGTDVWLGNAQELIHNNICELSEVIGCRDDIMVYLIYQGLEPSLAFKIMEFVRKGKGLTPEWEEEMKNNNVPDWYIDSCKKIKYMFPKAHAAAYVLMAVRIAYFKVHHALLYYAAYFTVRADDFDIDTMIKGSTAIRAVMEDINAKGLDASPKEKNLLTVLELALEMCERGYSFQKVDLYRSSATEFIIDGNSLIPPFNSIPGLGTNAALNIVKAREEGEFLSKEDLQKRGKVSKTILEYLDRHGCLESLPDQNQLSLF
Chain of Tumor susceptibility gene 101 protein (Homo sapiens) (Q99816 whole entry, looked up, the tested form may be a part): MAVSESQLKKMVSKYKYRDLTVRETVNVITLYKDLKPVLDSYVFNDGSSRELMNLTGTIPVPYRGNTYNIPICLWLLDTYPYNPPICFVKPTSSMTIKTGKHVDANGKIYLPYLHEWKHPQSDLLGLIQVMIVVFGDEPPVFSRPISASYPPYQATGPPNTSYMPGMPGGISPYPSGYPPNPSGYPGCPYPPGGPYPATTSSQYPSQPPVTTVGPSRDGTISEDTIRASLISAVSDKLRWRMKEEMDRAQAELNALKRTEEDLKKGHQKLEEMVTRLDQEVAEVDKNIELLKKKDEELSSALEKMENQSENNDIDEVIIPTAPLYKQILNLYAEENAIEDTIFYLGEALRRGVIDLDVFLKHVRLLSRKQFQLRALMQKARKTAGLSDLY

Nc1ncnc2c1nc(Br)n2C1OC2COP(=O)(O)O[C@@H]2C1O (stereo partly drawn)
inactive: [1] | [2] | [3] | [4] | [5] | [6] | [7] | [8]

COc1ccc(-c2cc3ncc(C)n3c(Nc3ncccc3C(N)=O)n2)cc1OC
inactive: [1] | [2] | [3] | [5] | [6] | [7]

C[C@]12C=CC(=O)C=C1CC[C@@H]1C2=CC[C@]2(C)[C@@H](C(=O)CN3CCN(c4cc(N5CCCC5)nc(N5CCCC5)n4)CC3)CC[C@@H]12
inactive: [1] | [2] | [3] | [4] | [5] | [7]

COc1cc(/C=C(\C#N)C(=O)Nc2nnc(C(F)(F)F)s2)ccc1OCc1ccc(C(F)(F)F)cc1C(F)(F)F
inactive: [1] | [2] | [3] | [7]
active: [6] 10.6 µM

CC[n+]1c(/C=C/C=C2/N(C)c3ccccc3C2(C)C)sc2ccccc21
inactive: [1] | [2] | [6]
active: [3] 0.0521 µM | [4] 0.0826 µM

CC(O)C(O)[C@H]1CNc2nc(N)[nH]c(=O)c2N1 (stereo partly drawn)
inactive: [1] | [2] | [3] | [4] | [5] | [6] | [7] | [8]

CCc1ccc2c(-c3cccc(Cl)c3)nc(=O)n(CC)c2n1
inactive: [1] | [2] | [3] | [4] | [6] | [7]

CNCCc1cnc(CCC(c2ccccc2)c2ccccc2)[nH]1
inactive: [5] | [6] | [7]
active: [4] 11.7 µM

N[C@H](C(=O)O)[C@H](Cc1ccccc1)C(=O)O
inactive: [1] | [2] | [3] | [4] | [5] | [6] | [7] | [8]

O=c1cc(-c2ccccc2F)[nH]c2cc3c(cc12)OCO3
inactive: [1] | [2] | [3] | [5] | [6]

C=C1C[C@@]23CC[C@H]4[C@@](C)(CCC[C@@]4(C)C(=O)OC4OC(CO)C(O)C(O)C4O)[C@@H]2CC[C@]1(OC1OC(CO)C(O)C(O)C1OC1OC(CO)C(O)C(O)C1O)C3 (stereo partly drawn)
inactive: [1] | [2] | [3] | [5] | [7]

Oc1ccc(/C=C/c2ccc(/C=C/c3ccc(O)cc3)c(Br)c2)cc1
inactive: [1] | [2] | [3] | [5] | [7]

O=C(O)CCC/C=C\C[C@@H]1[C@@H](/C=C/[C@H](O)C2Cc3ccccc3C2)[C@@H](F)C[C@@H]1O
inactive: [1] | [2] | [3] | [5] | [6] | [7]

CC(C)NC[C@H](O)COc1cccc2ccccc12
inactive: [1] | [2] | [3] | [4] | [5] | [6] | [7] | [8]

Cc1cc(Cn2cnc3c2C[C@@H](C(=O)O)N(C(=O)C(c2ccccc2)c2ccccc2)C3)ccc1N
inactive: [1] | [2] | [3] | [4] | [5] | [6] | [7] | [8]

Nc1nc2c(nc(Br)n2C2OC3COP(=O)(O)O[C@@H]3C2O)c(=O)[nH]1 (stereo partly drawn)
inactive: [1] | [2] | [3] | [4] | [5] | [6] | [7] | [8]

Brc1c(Br)c(Br)c2[nH]cnc2c1Br
inactive: [1] | [2] | [3] | [4] | [5] | [6] | [7]

CN(C)CCCc1cc(C(=O)Nc2ccc(-c3ccncc3)cc2)ccc1O
inactive: [1] | [2] | [3] | [4] | [5] | [6] | [7]

CC(=O)O[C@H]1Cc2ccccc2N(C(N)=O)c2ccccc21
inactive: [1] | [2] | [3] | [4] | [5] | [6] | [7] | [8]

CCCCCCCCCCC(C)(C)C(=O)Nc1c(OC)cc(OC)cc1OC
inactive: [1] | [2] | [3] | [4] | [5] | [8]

N#Cc1cc([N+](=O)[O-])c2sc(C(N)=O)[n+]([O-])c2c1
active: [2] 18.5 µM
inactive: [3] | [5] | [6] | [7]

Cc1nc2n(c(=O)c1CCN1CCC(c3noc4cc(F)ccc34)CC1)CCCC2O (stereo not drawn)
inactive: [1] | [2] | [3] | [4] | [5] | [6] | [7] | [8]

c1ccc2c(c1)CCC[C@H]2Nc1nc2ccccc2[nH]1
inactive: [1] | [2] | [3] | [4] | [5] | [6] | [8]

CSc1nc(N)c2ncn([C@@H]3O[C@H](COP(=O)(O)OP(=O)(O)O)C(O)[C@H]3O)c2n1 (stereo partly drawn)
inactive: [1] | [2] | [3] | [4] | [5] | [6] | [7]

Nc1nc2c(cnn2CCc2ccccc2)c2nc(-c3ccco3)nn12
inactive: [1] | [2] | [3] | [4] | [5] | [7]

CCCCCCC(=O)OC1CC(C)(C)NC(C)(C)C1
inactive: [1] | [2] | [3] | [5] | [6] | [7] | [8]

CC(C)[C@@H]1CC[C@@H](C)C[C@@H]1P(=O)(c1ccccc1)c1ccccc1
inactive: [1] | [2] | [3] | [4] | [5] | [6] | [7] | [8]

C=CCNc1ncnc2ccc(Br)cc12
inactive: [1] | [2] | [3] | [5] | [6] | [7]

COc1ccc(CCn2nnnc2C2(c3ccc(C)cc3)CC2)cc1
inactive: [1] | [2] | [3] | [4] | [6]

CN1CC(O)C(O)C(O)C1CO (stereo not drawn)
inactive: [1] | [2] | [3] | [4] | [5] | [6] | [7] | [8]

O=c1[nH]c(=S)[nH]c(-c2ccccc2)c1Cc1c(O)ccc2ccccc12
inactive: [1] | [2] | [3] | [5] | [7]

CC(C)(C)c1ccc(/C=C/C(=O)Nc2ccc3c(c2)OCCO3)cc1
inactive: [1] | [2] | [3] | [5] | [6] | [7]

OC[C@H]1O[C@H](n2cnc3c(N[C@H]4CCC[C@@H]4O)ncnc32)[C@H](O)[C@@H]1O
inactive: [1] | [2] | [3] | [5] | [6] | [7]

CN1Cc2sccc2C(c2ccc(O)c(O)c2)C1 (stereo not drawn)
inactive: [1] | [2] | [3] | [4] | [6] | [7] | [8]

CN(CC[C@@H](Oc1ccc(C(F)(F)F)cc1)c1ccccc1)CC(=O)O
inactive: [1] | [2] | [3] | [4] | [7] | [8]

CC(=O)SC1CC2=CC(=O)CC[C@]2(C)C2CC[C@@]3(C)C(CC[C@@]34CCC(=O)O4)C12 (stereo partly drawn)
inactive: [1] | [2] | [3] | [5] | [7]

CCCn1c(=O)c(C)cn2nc(N)nc12
inactive: [1] | [2] | [3] | [4] | [6] | [7] | [8]

C[C@](Cc1ccc(O)c(O)c1)(NN)C(=O)O
inactive: [1] | [2] | [3] | [5] | [6] | [7] | [8]

C=C1C[C@@]23CC[C@H]4[C@@](C)(CCC[C@@]4(C)C(=O)O)[C@@H]2CC[C@]1(O)C3
inactive: [1] | [2] | [3] | [4] | [5] | [6] | [7] | [8]
